Structures are written as SMILES. About 4,300 (8.3%) of roughly 52,000 compounds were called active. Rule as the data show it: active = survival mostly below about 52% (no sharp cut-off); inactive = mostly above about 56%. Shown is part of a subset that was picked to be rich in actives.

Consider 37 compounds from PubChem BioAssay AID463173 (ICCB-Longwood Screening Facility, Harvard Medical School, 2010).

The test system of this experiment is DeltatarO mutant. Description: growth inhibition of S. aureus wild type versus tarO mutant, primary screen, teichoic acid synthesis inhibitors, RN4220, OD600 (AID 463173). The conditions noted are these: OD600, 18 h, hits give low values, screened at 18.75 µg/mL (by protocol).
In the case of `Nc1ncc(S(=O)(=O)NCc2cccc(Cl)c2)cn1`, the survival is 74% (inactive).

Turning to `Cc1ccc2ncc(C(=O)c3ccc(C)c(C)c3)c(S(=O)(=O)c3ccccc3)c2c1`, the survival is 70% (inactive).

For the compound `COc1cccc(N2CCN(C(=O)C(CCSC)NS(=O)(=O)c3ccc4c(c3)oc(=O)n4C)CC2)c1` (configuration not stated), the survival was 106% (inactive).

Take `CCN(c1ccccc1C)S(=O)(=O)c1ccc(N2CCCCS2(=O)=O)cc1`: the survival is 125% (inactive).

On to `COC(=O)CC1=C(C(=O)OC)C(c2ccc(C(=O)OC)cc2)C(C#N)=C(N)O1` (configuration not stated), for which the survival was 77% (inactive).

Turning to `CCOC(=O)c1ccc(NC(=O)Cn2nc3c4ccccc4n(Cc4cccc(F)c4)cc-3c2=O)cc1`, the survival was 82% (inactive).

Consider `O=C(Nc1nc2c(F)cc(F)cc2s1)c1ccc(S(=O)(=O)N2CCc3ccccc32)cc1`, for which the survival is 115% (inactive).

Turning to `CCc1ccccc1NC(=O)c1cc2nc(-c3ccc(Br)cc3)cc(C(F)(F)F)n2n1`, the survival was 84% (inactive).

As to `O=C(Nc1ccccc1F)c1oc2ccccc2c1NC(=O)c1c(F)cccc1F`, the survival is 26% (active).

As for `Cc1ccc(NC(=O)N2CCN(c3nnc(C)c4c(C)n(-c5ccccc5)nc34)CC2)cc1Cl`, the survival is 94% (inactive).

For the compound `CCOc1ccc(C(=O)NCc2nc(-c3ccc(Cl)cc3)no2)cc1OCC`, the survival is 49% (inactive).

On to `CCN(CCCNC(=O)CSc1cc(=O)n(CC)c2ccccc12)c1cccc(C)c1`, for which the survival is 38% (active).

For `CCN(CC)CCN(C(=O)c1ccco1)c1nc2ccc(Cl)cc2s1`, the survival is 66% (inactive).

With `Cc1cc(N2CCN(C)CC2)nc2ccc(NC(=O)c3ccccc3F)cc12`, the survival is 122% (inactive).

Take `Cc1nn(CCCC(=O)NCc2ccc(F)cc2)c(=O)c2c1sc1ccccc12`: the survival is 85% (inactive).

Take `CCOc1ccc(CCNC(=O)c2cnc3sc(N(CC)CC)nn3c2=O)cc1OCC`: the survival was 122% (inactive).

Take `COc1ccc(C)cc1NC(=O)C1CCN(S(=O)(=O)Cc2ccccc2)CC1`: the survival is 67% (inactive).

Take `CCOC(=O)CN1N=NC2C(=O)N(c3ccccc3)C(=O)C21` (configuration not stated): the survival is 92% (inactive).

Regarding `CCn1c(=O)n(CC)c2cc(N3CCCC3)c(NC(=O)Nc3cc(C)cc(C)c3)cc21`, the survival was 91% (inactive).

Consider `COc1ccc(C)cc1NC(=O)CN1C(=O)COc2ccc(S(=O)(=O)N3CCC(C)CC3)cc21`, for which the survival was 69% (inactive).

In the case of `Cc1ccc(NC(=O)c2ccco2)nc1`, the survival was 108% (inactive).

`CCCN1C(=O)C(Cc2nc3ccccc3c(=O)n2-c2cccc(C)c2)c2ccccc21` (configuration not stated): the survival is 36% (active).

For the compound `CCn1cnc2sc3c(c2c1=O)CCCC3`, the survival is 101% (inactive).

On to `CC(=O)c1ccc(NC(=O)c2cn(-c3ccccc3)nc2-c2ccc(Br)cc2)cc1`, for which the survival is 75% (inactive).

As for `Cn1cccc1C(C(=O)NC1CCCCC1)N(C(=O)Cn1nnc2ccccc21)c1cnc2ccccc2c1` (configuration not stated), the survival is 112% (inactive).

`COc1ccc2c(c1)-c1nc(NC(=O)c3cc(OC)c(OC)c(OC)c3)sc1CC2`: the survival was 57% (inactive).

As for `Cc1ccc(-n2nc3ccc(NC(=O)c4oc5ccccc5c4C)cc3n2)cc1`, the survival is 31% (active).

As to `COc1ccc(NC(=O)CCCSc2nc(-c3ccco3)cc(C(F)(F)F)n2)c(OC)c1`, the survival is 16% (active).

Turning to `COc1cc(NC(=O)c2oc3c(c2C)-c2nn(Cc4cccc(Cl)c4)cc2CC3)cc(OC)c1`, the survival is 78% (inactive).

As to `CCC(C)NC(=O)c1cn(CC)c2ccc(S(=O)(=O)N3CCc4ccccc4C3)cc2c1=O` (configuration not stated), the survival was 35% (active).

Consider `CCCSCCCNC(=O)c1cc2n(n1)CCCN(Cc1ccc(C)cc1)C2=O`, for which the survival is 89% (inactive).

Take `COc1ccc2c(c1)c1c(c(=O)n(-c3cccc(C)c3)c(=O)n1Cc1cccc(Cl)c1)n2C`: the survival was 84% (inactive).

Consider `COc1ccc(-n2nc(C(=O)N3CCN(c4ccc(F)cc4)CC3)c3c4ccccc4n(C)c3c2=O)cc1`, for which the survival is 69% (inactive).

Consider `Cc1ccc(C(=O)NCC(=O)OCc2cc(=O)n3ccsc3n2)cc1`, for which the survival is 74% (inactive).

With `CCOc1ccccc1N(CC)C(=O)c1cc2c(=O)[nH]c3ccc(C)cc3c2s1`, the survival is 74% (inactive).

On to `COc1ccccc1-c1nnc(SCC(=O)c2ccc(Cl)cc2)n1-c1ccccc1`, for which the survival was 1% (active).

In the case of `Cc1ccc(-n2c3c(cc(-c4nc(-c5ccc(Cl)cc5)cs4)c2=O)C(=O)CC(C)(C)C3)cc1`, the survival was 79% (inactive).
